A selection: hits, their analogues and other compounds. The true share with any hit is near 0.8%.
FXIa mix inh = FXIa protease inhibitors in compound pools, primary screen, biochemical, 10-compound mixtures; Coagulation factor XI (Homo sapiens), P03951; purified FXIa, fluorogenic substrate, pooled mixtures; inhibition, % at 5 µM; 0.19% of 62,000 active; AID 680, 2007;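 further: each value is inhibition by a whole ten-compound pool holding the compound; 0% = enzyme with no mixture and 100% = wells lacking enzyme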
C1s block = complement C1s protease inhibitors, primary screen, biochemical, 10-compound mixtures; purified C1s, fluorogenic AMC substrate, pooled mixtures; 0.16% of 62,000 active; mean inhibition % of two 10-compound mixtures (active compounds read high), % at 5 µM (by protocol); AID 538, 2006; Complement C1s subcomponent (Homo sapiens), P09871;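 active means inhibition above 20% in each of the two 10-compound mixture wells holding the compound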;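 further: 0% = enzyme wells lacking compound mixture and 100% = no-enzyme blank wells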
BAP1 inh = inhibitors of BAP1 deubiquitinase, primary screen, biochemical, Ub-AMC fluorescence, kinetic. Ubiquitin carboxyl-terminal hydrolase BAP1 (Homo sapiens), Q92560. recombinant BAP1, Ub-AMC hydrolysis fluorescence kinetic; active compounds read low. activity remaining (% of control), % at 20 µM. 0.48% of 72,000 active. AID 436, 2006;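 active means activity remaining at or below 50% of control, provided the compound also passes the data quality filters; inactive means the rest, including low values that fail the filters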;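 further: 100% = DMSO wells rate and 0% = substrate alone blank rate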
Target sequence (Q92560 whole entry, looked up): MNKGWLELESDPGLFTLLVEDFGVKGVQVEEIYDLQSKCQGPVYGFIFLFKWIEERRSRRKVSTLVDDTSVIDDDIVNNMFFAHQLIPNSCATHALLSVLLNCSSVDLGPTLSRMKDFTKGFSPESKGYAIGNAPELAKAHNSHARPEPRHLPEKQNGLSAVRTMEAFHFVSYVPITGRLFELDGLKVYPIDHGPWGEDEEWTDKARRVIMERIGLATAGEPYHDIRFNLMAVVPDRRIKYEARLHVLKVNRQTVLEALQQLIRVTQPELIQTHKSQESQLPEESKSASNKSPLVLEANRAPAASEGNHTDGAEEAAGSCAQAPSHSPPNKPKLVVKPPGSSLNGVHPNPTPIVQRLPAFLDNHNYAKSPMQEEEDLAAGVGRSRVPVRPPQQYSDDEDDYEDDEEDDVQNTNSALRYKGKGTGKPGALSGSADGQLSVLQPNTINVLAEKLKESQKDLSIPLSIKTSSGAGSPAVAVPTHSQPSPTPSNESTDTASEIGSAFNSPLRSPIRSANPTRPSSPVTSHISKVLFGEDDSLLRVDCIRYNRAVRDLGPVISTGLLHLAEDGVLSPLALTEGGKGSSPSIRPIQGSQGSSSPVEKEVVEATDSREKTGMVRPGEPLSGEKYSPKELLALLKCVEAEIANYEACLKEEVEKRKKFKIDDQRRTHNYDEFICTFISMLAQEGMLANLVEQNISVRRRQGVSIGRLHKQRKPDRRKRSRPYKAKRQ
FXIIa mix inh = human factor XIIa inhibitors, primary screen, biochemical, pooled compound mixtures, fluorogenic substrate | Coagulation factor XII (Homo sapiens), P00748 | purified FXIIa | inhibition, % at 5 µM | 0.2% of 62,000 active | AID 684, 2007;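 further: 0% = enzyme without compound and 100% = no enzyme blank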
Calb biofilm kill = clotrimazole potentiators killing Candida biofilms, primary screen, with clotrimazole, Alamar Blue | inhibition, % at 6 µM | C. albicans biofilm + clotrimazole | 0.14% of 85,000 active | AID 834, 2007;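 active means inhibition above 20%; inactive means inhibition below 20%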;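 further: preformed 24 hr biofilms exposed to compound for 48 hr; 0% = biofilm without compound and 100% = blank killed by clotrimazole plus chlorhexidine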
Cathepsin G inh = human cathepsin G inhibitors, primary screen, biochemical, pooled compound mixtures, AMC fluorescence | P08311 | purified enzyme, AMC-tetrapeptide fluorescence | inhibition, % at 5 µM (by protocol) | 0.2% of 62,000 active | AID 581, 2007;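 active means inhibition above 20% in each of the two mixture wells holding the compound; inactive means inhibition of 20% or less in either well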;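 further: 0% = enzyme control without mixture and 100% = blank lacking enzyme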
BAP1 inh confirm = BAP1 deubiquitinase inhibitors, hit retest, confirmation, orthogonal assay, biochemical, Ub-ethyl ester substrate, HPLC readout; shares compounds with BAP1 inh; purified BAP1, Ub-ethyl ester hydrolysis; active compounds read low; % of control activity, % at 20 µM; 8% of 310 active; AID 753, 2007;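 active means percent of control activity at or below 60%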
Starred values were filed as active, the others as inactive; x = no result given. Unless noted, no stated cut-off is given here; in the data, active means inhibition above about 20% (passing the limit was not always enough); inactive means the rest.

SMILES	FXIa mix inh	C1s block	BAP1 inh	FXIIa mix inh	Calb biofilm kill	Cathepsin G inh	BAP1 inh confirm
CCCCCC(=O)N1CCN(c2ccc(C(C)=O)cc2F)CC1	8	11	102	-11	1	11	x
N#Cc1cc(-c2ccccc2)nn1-c1ccccc1	-8	-17	50*	-12	5	-1	89
COC(=O)c1cc(C#N)c(SCc2ccccc2)nc1C	x	x	x	x	5	x	x
CC(=O)c1c(C)nn(CC(O)Cn2c3c(c4cc(C)ccc42)CCCC3=O)c1C (configuration not stated)	4	4	112	9	4	10	x
COc1ccc(-c2nn(C)c(=O)c3ccccc23)cc1NC(=O)Cn1nc(C)c2ccccc2c1=O	-23	-98	12*	14	5	-28	113
CCOC(=O)Cc1csc(-n2sc3ccccc3c2=O)n1	-1	-8	45*	31*	x	10	42*
O=c1oc(-c2ccccc2)nc2sc3c(c12)CCCC3	x	x	x	x	4	x	x
CCOC(=O)c1c(NC(=O)c2ccc(-n3cnnn3)cc2)sc2c1CCCC2	7	-5	37*	2	6	8	121
COCc1nc(-c2cc(Br)ccc2OC)no1	9	1	113	-15	6	-9	x
Cc1cccc(-c2cc3nc4c(c(N5CCC6(CC5)OCCO6)n3n2)CCCC4)c1	9	-13	x	6	8	-5	x
O=C(C1CCN(c2nnc(-n3cccc3)s2)CC1)N1CCN(c2cccc(C(F)(F)F)c2)CC1	4	16	41*	8	6	9	101
Oc1cc(O)cc(/C=C/c2ccc(O)c(O)c2)c1	x	x	38*	x	x	x	x
COc1ccccc1N(C(=O)CNC(=O)c1ccco1)C(C(=O)NC1CCCC1)c1ccncc1 (configuration not stated)	x	x	x	x	7	x	x
O=S(=O)(N/N=C1/CCCc2ccccc21)c1ccc(Br)cc1	x	x	x	x	8	x	x
O=C(CCCc1ccccc1)Nc1cccnc1	x	x	x	x	1	x	x
O=C(NCC(c1cccnc1)N1CCOCC1)c1cccc(Cl)c1 (configuration not stated)	13	-3	101	0	3	26	x
Cc1ccc(-c2cc(C(F)F)n3ncc(C(=O)NCc4ccco4)c3n2)cc1	-27	-92	x	-11	9	-27	x
Clc1ccc(C2Nc3ccccc3-n3cccc32)cc1 (configuration not stated)	2	-7	48*	10	5	-16	93
CSc1ccc(C2Nc3ccccc3NC3=C2C(=O)CC(c2ccc(Cl)cc2)C3)cc1 (configuration not stated)	x	x	62	x	x	x	x
Cc1ccc2c(c1)c1c(n2CC(O)Cn2nc(C)c(Br)c2C)C(=O)CCC1 (configuration not stated)	7	-3	34*	-15	x	6	91
Cc1onc(-c2ccccc2Cl)c1C(=O)N1CCN(c2nc3ccccc3s2)CC1	x	x	133	x	-5	x	x
Cc1nc(N2CCN(c3ccccc3)CC2)nc2c1C(=O)CC(c1ccccc1)C2 (configuration not stated)	-2	1	45*	-16	-4	8	60
Cc1nn(C(C)(C)C)c(OC(=O)c2cccs2)c1S(=O)(=O)c1ccccc1	-12	-8	79	0	1	-3	x
O=C1CC(c2ccco2)CC2=C1C(c1ccco1)Nc1ccccc1N2 (configuration not stated)	x	x	99	x	x	x	x
Cc1ccc(O)c(N=CC2=C(O)c3ccccc3C2=O)c1	6	12	41*	-3	8	9	117
CCOC(=O)c1ccc(OCC(=O)c2ccc(O)cc2O)cc1	0	3	45*	4	4	5	97

High-throughput results deposited in PubChem BioAssay by several laboratories.
